The target of one assay is SECISBP2L. The experiment in a line: pooled miR-30 sensor sort-seq; sequence = guide strand. As to conditions: shRNA.
TTGCTGTGAAGCATCTACCAGA: the sensor-assay potency score (higher = more potent) is -0.408.
The sequence TTCCTGGGAAACAATCTCCTGT showed a sensor-assay potency score (higher = more potent) of -0.00713.
The sequence TAGTGTGAAAAGAAGCTGCAGT showed a sensor-assay potency score (higher = more potent) of 0.417.
TACGCTAACAGGAACCAGCTTG yielded a sensor-assay potency score (higher = more potent) of -0.34.
On the same count and under the same terms, as for TTGATCGACTATCAGGACCTGC, the figure is -0.0412.
For TTGTTGAATATTCTCATCCTTA, the sensor-assay potency score (higher = more potent) was -0.343.
The sequence TAGTCCAGTATCTTCCTGGGAA yielded a sensor-assay potency score (higher = more potent) of -0.242.
Same read-out and setting: the result for TAGCTGAGGTAGTACTGCCTGT reads -0.712; that for TATAACACACTTGATCTTGTTT, 0.0597.
On the same count and under the same terms, the result for TATAACATTATAGAGAGCCTCA reads -0.0315.
Turning to TTGAAACCCATCTTCATCCTGT, the sensor-assay potency score (higher = more potent) was 0.983.
In turn, TTTCTGAATACTCTTGAGCTGT gave a sensor-assay potency score (higher = more potent) of -0.537.

A further assay concerns the target SECISBP2. The description is as above. As to conditions: shRNA.
In the case of TTGAGAGCAAACACAAAGGGAA, the sensor-assay potency score (higher = more potent) is -0.174.
Consider TTTTCTTCTTAAACAGAGCTTT, for which the sensor-assay potency score (higher = more potent) is -0.323.
The same measure, in the same setting: as for TTTGACTGTATCTTCTCACAGT, the figure is 0.358; as for TTGCAGTTCAGGAAAGTCCAGT, -0.458.
Same read-out and setting: the result for TTTGATAACACTGCAGCTGGTT reads 0.27; that for TAACACAAGCATCCACTTCTTT, -0.191; that for TAACATTTTTAGGATCTGCTGA, 0.162.
Same read-out and setting: the result for TTTCAAACTATTCTCAGCGTAA reads -0.344.
With TTGACATCTGCTGATAACTTGA, the sensor-assay potency score (higher = more potent) was -0.133.
On the same count and under the same terms, as for TTTGTTGTAGGAAGGATCCGAA, the figure is -0.00971; as for TTCGCTTATGGTAACCATCTGA, 0.0735; as for TTCACTGTCAAACTTTTGCTGA, -0.0289.

Source of the values: the OligoGym collection.
Note: reference of the scale not given here.
